This note sets out measurements from PubChem BioAssay (NCI).

About 83,000 compounds went through this panel and 20% of them were active in at least one assay; those are over-represented in the sample as a whole.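 Treatment: one concentration, 48 hours, 96-well format. Scoring: percent growth, with anything below 10 considered active.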 Unmarked numbers belong to inactive results. The source made the active and inactive calls.

The assay has as its system SK-MEL-5 melanoma. The assay is described as follows: NCI-60 one-dose screen, 48 h (100 = growth as untreated, 0 = no growth, -100 = all killed). The conditions noted are these: 10 µM unless noted.
As to `Cc1cc2nc3c4cc(Cl)ccc4n(CC(=O)NCCN(C)C)c3nc2cc1C`, the growth is 89.8%.
As to `COc1cc(/C=C/C(=O)c2ccc(C)cc2)ccc1Oc1nc(NCCO)nc(N2CCOCC2)n1`, the growth was 43.7%.
As for `O=C(N/N=C/c1ccc(Cl)s1)c1[nH]c2ccc(Br)cc2c1-c1ccccc1`, the figure is -23% (active).
Turning to `NS(=O)(=O)c1cccc(Nc2nc(SCC(=O)c3ccc([N+](=O)[O-])cc3)nc3ccccc23)c1`, the growth was 7.52% (active).
To `Nc1c(C(=O)c2ccc(Br)cc2)oc2nc(-c3cnccn3)cc(-c3cccs3)c12` belongs 98%.
To `O=C(N/N=C/c1ccc([N+](=O)[O-])o1)c1[nH]c2ccc(Br)cc2c1-c1ccccc1` belongs -84% (active); to `O=C(N/N=C/c1ccc([N+](=O)[O-])s1)c1[nH]c2ccc(Br)cc2c1-c1ccccc1`, -76.6% (active); to `C#Cc1nc(C2=C(C)C(O)/C(=N/O)C2)cs1` (centres undefined), 94.9%.
To `COc1cc(/C=C/C(=O)c2cc(OC)c(OC)c(OC)c2)ccc1OCc1ccccc1` belongs 63.2%.
Take `CCCC(=O)NC(c1ccc(N(CC)CC)cc1)c1cc(C)c2cccnc2c1O` (centres undefined): the growth was -19.8% (active).
As for `CN1CCc2c(sc3ncnc(N/N=C/c4ccc(Cl)c(Cl)c4)c23)C1`, the figure is 86.6%.
As for `O=C(N/N=C/c1ccc[nH]1)c1[nH]c2ccc(Br)cc2c1-c1ccccc1`, the figure is -34.3% (active).
To `COC(=O)C1CCCN(S(=O)(=O)/N=C2\NC(=O)NC2=C(Cl)Cl)C1` (centres undefined) belongs 101%; to `C=CCn1c(SCC(=O)c2ccccc2)nnc1-c1c[nH]c2ccccc12`, 96.6%.
